# In the supplement of paper PMC3414501:
# Where a name gives a salt, the structure may show the parent alone.
# Experiments:
# [1] = tested on: S. cerevisiae SK1 pCDA2-eGFP (USY613), sporulating; experiment: CDA2-GFP sporulation assay sensitivity score (z-score vs DMSO controls); higher = stronger inhibition of sporulation, active = hit call of the paper;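 note: active if sensitivity score above 5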
# [2] = tested on: S. cerevisiae AD1-9 (efflux-pump deficient), vegetative growth in YPD; experiment: growth sensitivity score (doubling time z-score vs DMSO controls); higher = slower growth, strongly negative scores also mark growth inhibition (complete suppression), active = hit call of the paper
# In short: (§1)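 Rich medium in microtiter plates was seeded with Saccharomyces cerevisiae strains BY4741 and AD1-9 at an OD600 of 0.065, and compounds were added as a 1:100 dilution of DMSO stock. A Tecan GENios reader recorded optical density every 15 min for 24 hours, with eight solvent-only wells in each experiment. Average doubling time was the time to reach a set generation point divided by generation number. The growth sensitivity score was the compound mean minus the solvent-only mean, divided by the solvent-only standard deviation.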
# [3] = tested on: S. cerevisiae BY4741 (wild-type), vegetative growth in YPD; experiment: as above
# In short: as §1
SMILES,CDA2-GFP sporulation assay sensitivity score [1],growth sensitivity score [2],growth sensitivity score [3]
"CC1(C)C[C@@H]1C(=O)N/C(=C\CCCCSC[C@H](N)C(=O)O)C(=O)O [Cilastatin] (stock concentration (mM, diluted 1:100): 9.4)",-1.2 (inactive),-1.86 (inactive),-0.97 (inactive)
"NC(=O)c1cccnc1 [Nicotinamide] (stock concentration (mM, diluted 1:100): 10)",4.17 (inactive),-0.97 (inactive),-0.49 (inactive)
"C[C@]12CCC(=O)C=C1CC[C@@H]1[C@@H]2CC[C@@]2(C)[C@H]1CC[C@]2(O)C(=O)CO [Cortodoxone] (stock concentration (mM, diluted 1:100): 10)",5 (inactive),6.84 (active),-0.69 (inactive)
"CC(C)[C@H](N)C(=O)OCCOCn1cnc2c(=O)nc(N)[nH]c21 [Valaciclovir hydrochloride] (stock concentration (mM, diluted 1:100): 9)",0.8 (inactive),-0.28 (inactive),0.36 (inactive)
"Nc1ccn([C@@H]2CS[C@H](CO)O2)c(=O)n1 [Lamivudine] (stock concentration (mM, diluted 1:100): 9.9)",1.14 (inactive),-1.68 (inactive),-0.39 (inactive)
"CN(Cc1cnc2nc(N)nc(N)c2n1)c1ccc(C(=O)N[C@@H](CCC(=O)O)C(=O)O)cc1 [Methotrexate] (stock concentration (mM, diluted 1:100): 14.6)",-2.22 (inactive),-2.15,-0.16 (inactive)
"Nc1ccc2cn[nH]c2c1 [6-Aminoindazole] (stock concentration (mM, diluted 1:100): 10)",2.67 (inactive),-1.63 (inactive),-0.64 (inactive)
"COc1ccc(/C=C/C(=O)Nc2ccccc2C(=O)O)cc1OC [Tranilast] (stock concentration (mM, diluted 1:100): 10)",0.24 (inactive),-1.78 (inactive),-0.6 (inactive)
"Nc1nc(N)nc(-c2cc(Cl)ccc2Cl)n1 [Irsogladine maleate] (stock concentration (mM, diluted 1:100): 6.9)",0.91 (inactive),-0.44 (inactive),-1.26 (inactive)
"COc1ccc2[nH]c([S+]([O-])Cc3ncc(C)c(OC)c3C)nc2c1 (stereo unspecified) [Omeprazole] (stock concentration (mM, diluted 1:100): 10)",6.11 (inactive),-3.25,0.39 (inactive)
"O=c1c(-c2ccccc2)c1-c1ccccc1 [Diphenylcyclopropenone] (stock concentration (mM, diluted 1:100): 10)",0.85 (inactive),110 (active),39.9 (active)
"CNCC[C@H](Oc1cccc2ccccc12)c1cccs1 [Duloxetine] (stock concentration (mM, diluted 1:100): 10)",1.64 (inactive),99.6 (active),11 (active)
"OCCOCCN1CCN(C2=Nc3ccccc3Sc3ccccc32)CC1 [Quetiapine hemifumarate] (stock concentration (mM, diluted 1:100): 7.7)",9.6 (active),0.31 (inactive),1.12 (inactive)
"COc1ccccc1N1CCN(CCCNc2cc(=O)n(C)c(=O)n2C)CC1 [Urapidil hydrochloride] (stock concentration (mM, diluted 1:100): 10)",1.04 (inactive),-0.84 (inactive),0.85 (inactive)
"CC(C)(C)NCC(O)c1ccc(O)c(CO)c1 (stereo unspecified) [Salbutamol sulfate] (stock concentration (mM, diluted 1:100): 9.7)",-0.05 (inactive),-1.51 (inactive),-0.62 (inactive)
"CC(C)c1ccc2c(c1)c(SC(C)(C)C)c(CC(C)(C)C(=O)O)n2Cc1ccc(Cl)cc1 [Tocris-1311] (stock concentration (mM, diluted 1:100): 10)",11.2 (active),6.29 (active),-0.4 (inactive)
"CC(=O)OCC(CCn1cnc2cnc(N)nc21)COC(C)=O [Famciclovir] (stock concentration (mM, diluted 1:100): 10)",0.31 (inactive),-0.2 (inactive),-1.36 (inactive)
"OC[C@H]1O[C@@H](Oc2cc(O)cc(/C=C/c3ccc(O)cc3)c2)[C@H](O)[C@@H](O)[C@@H]1O [Piceid] (stock concentration (mM, diluted 1:100): 10)",0.56 (inactive),0.32 (inactive),-0.24 (inactive)
"CN1CCN(C2=Nc3ccccc3Oc3ccc(Cl)cc32)CC1 [Loxapine succinate] (stock concentration (mM, diluted 1:100): 11)",2.27 (inactive),6.01 (active),1.9 (inactive)

SMILES,CDA2-GFP sporulation assay sensitivity score [1],growth sensitivity score [2],growth sensitivity score [3]
"CCOC(=O)O[C@]1(C(=O)OCCl)CC[C@H]2[C@@H]3CCC4=CC(=O)C=C[C@]4(C)[C@H]3[C@@H](O)C[C@@]21C [Loteprednol etabonate] (stock concentration (mM, diluted 1:100): 10)",0 (inactive),5.74 (active),0.91 (inactive)
"CNCC[C@H](Oc1cccc2ccccc12)c1cccs1 [Duloxetine hydrochloride] (stock concentration (mM, diluted 1:100): 8.9)",16.3 (active),33.3 (active),21.8 (active)
"CCC(C)(C)N=C(NC#N)Nc1cccnc1 [Tocris-1355] (stock concentration (mM, diluted 1:100): 9.9)",3.65 (inactive),-1.02 (inactive),0.46 (inactive)
"CNCC[C@@H](Oc1ccccc1C)c1ccccc1 [Atomexetine hydrochloride] (stock concentration (mM, diluted 1:100): 8.7)",0.57 (inactive),5.57 (active),0.06 (inactive)
"O=C1c2c(O)cc(O)cc2OC(c2ccc(O)c(O)c2)C1O (stereo unspecified) [Taxifolin] (stock concentration (mM, diluted 1:100): 10)",-0.07 (inactive),-0.46 (inactive),-0.85 (inactive)
"CC1=Nc2ccc(Cl)cc2S(=O)(=O)N1 [Diazoxide] (stock concentration (mM, diluted 1:100): 10)",3.2 (inactive),0.08 (inactive),-0.72 (inactive)
"COc1c(N2C[C@@H]3CCCN[C@@H]3C2)c(F)cc2c(=O)c(C(=O)O)cn(C3CC3)c12 [Moxifloxacin hydrochloride] (stock concentration (mM, diluted 1:100): 9.2)",2.59 (inactive),22.4 (active),0.08 (inactive)
"C#C[C@]1(O)CC[C@H]2[C@@H]3CCc4cc(OC)ccc4[C@H]3CC[C@@]21C [Mestranol] (stock concentration (mM, diluted 1:100): 10)",4.85 (inactive),3.53 (active),0.8 (inactive)
"O=C(CCNNC(=O)c1ccncc1)NCc1ccccc1 [Nialamide] (stock concentration (mM, diluted 1:100): 10)",1.74 (inactive),-0.06 (inactive),0.19 (inactive)
"CC(=O)Oc1ccccc1C(=O)Nc1ncc([N+](=O)[O-])s1 [Nitazoxanide] (stock concentration (mM, diluted 1:100): 10)",7.92 (active),0.16 (inactive),1.77 (inactive)
"Clc1ccccc1CN1CCc2sccc2C1 [Ticlopidine hydrochloride] (stock concentration (mM, diluted 1:100): 8.7)",2.24 (inactive),1.32 (inactive),0.36 (inactive)
"Cc1onc(-c2ccccc2)c1-c1ccc(S(N)(=O)=O)cc1 [Valdecoxib] (stock concentration (mM, diluted 1:100): 10)",-1.13 (inactive),11 (active),0.72 (inactive)
"Cc1ccsc1C(=CCCN1CCC[C@@H](C(=O)O)C1)c1sccc1C [Tiagabine hydrochloride] (stock concentration (mM, diluted 1:100): 9.1)",2.44 (inactive),0.07 (inactive),0.29 (inactive)
"CC12CC3CC(C)(C1)CC(N)(C3)C2 [Memantine hydrochloride] (stock concentration (mM, diluted 1:100): 8.3)",2.32 (inactive),-0.36 (inactive),-0.66 (inactive)
"CO[C@H]1/C=C/O[C@@]2(C)Oc3c(C)c(O)c4c(O)c(c(/C=N/N5CCN(C6CCCC6)CC5)c(O)c4c3C2=O)NC(=O)/C(C)=C\C=C\[C@H](C)[C@H](O)[C@@H](C)[C@@H](O)[C@@H](C)[C@H](OC(C)=O)[C@@H]1C [Rifapentine] (stock concentration (mM, diluted 1:100): 10)",14.2 (inactive),-0.99 (inactive),0.15 (inactive)
"CC=CC(=O)N(CC)c1ccccc1C [Crotamiton] (stock concentration (mM, diluted 1:100): 10.3)",2.32 (inactive),0.99 (inactive),-0.07 (inactive)
"COc1ccccc1OCCNCC(O)COc1cccc2[nH]c3ccccc3c12 (stereo unspecified) [Carvedilol] (stock concentration (mM, diluted 1:100): 10)",-0.9 (inactive),50.7 (active),0.43 (inactive)
"CN1CCc2cc(Cl)c(O)cc2[C@@H](c2ccccc2)C1 (stock concentration (mM, diluted 1:100): 9.9)",15.9 (active),0.38 (inactive),-0.55 (inactive)
